Measured values from PubChem BioAssay AID651593 (National Center for Advancing Translational Sciences (NCATS), 2012).
Screen size: about 1,100 compounds; about 860 (78%) were called active. Roughly 19% stayed inconclusive and do not appear here. So high a share suggests a set chosen from earlier hits. The list shows a part of the results. A number with no mark means an inactive call. Calls follow the shape of the dose curve; as a rule, active = well fitted activation curve with a large enough effect; inconclusive = small, poorly fitted or top-dose-only effect; inactive = flat fitted curve, though single readings scatter.

Assay: qHTS of Nrf2 Activators: Hit Validation in Primary Assay; also: nearly all actives have a fitted effect of over 70% in size; as to activation: 0% is about no effect
Conditions: Nrf2/ARE reporter cell assay; Potency: activation; series mostly up to 46.1 µM; activation: at the top concentration
Summary of the method: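 Luminescence from Steady-Glo lysis reagent, read after 30 min, reported ARE-luciferase activity in AREc32_fluc stable cells. Compounds were tested at several concentrations, incubated 24 h at 37 °C with 5% CO2 following overnight seeding.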
Potency is read from the fitted curve at half-maximal effect.

Question: Which Potency does the source give for `Cn1c(=O)c2nc(NCc3ccccc3)sc2n(C)c1=O` here?
Answer: Its Potency is 1.46 µM (active).

Question: Which Potency does the source give for `O=C1c2cccc3cccc(c23)C(=O)N1Cc1ccco1` here?
Answer: The Potency was 5.17 µM (active).

Question: Which Potency does the source give for `O=C(/C(C=Nc1cccc(C(F)(F)F)c1)=C(/O)c1ccco1)C(F)(F)F` here?
Answer: The Potency was 11.6 µM (active).

Question: For `N/C(=N\OC(=O)/C=C/c1ccccc1)c1cccnc1`, which Potency is on record?
Answer: Its Potency is 20.6 µM (active).

Question: Which Potency does the source give for `O=[N+]([O-])c1ccccc1S(=O)c1ccccc1[N+](=O)[O-]` here?
Answer: The Potency was 16.4 µM (active).

Question: Which Potency does the source give for `O=c1oc2ccc(Br)cc2cc1-c1nc2ccccc2o1` here?
Answer: The Potency was 23.1 µM (active).

Question: Which Potency does the source give for `CCc1nc(N)c(C#N)c(-c2ccco2)c1C` here?
Answer: Its Potency is 1.64 µM (active).

Question: Which Potency does the source give for `O=C(Nc1cccc2ncccc12)c1ccc(Cl)cc1` here?
Answer: The Potency was 2.59 µM (active).

Question: With `Nc1c(C(=O)c2cccs2)oc2ccccc12` as the compound, how does the Potency read?
Answer: Its Potency is 6.51 µM (active).

Question: Which Potency does the source give for `O=[N+]([O-])c1ccc(SCc2ccco2)cc1N1CCOCC1` here?
Answer: The Potency was 2.31 µM (active).

Question: For `CS(=O)(=O)c1nc(S(=O)(=O)c2ccc(Cl)cc2)c(N2CCC3(CC2)OCCO3)s1`, which Potency is on record?
Answer: The Potency was 9.2 µM (active).

Question: For `COC(=O)c1ccccc1NC(=O)c1cc(-c2ccco2)on1`, which Potency is on record?
Answer: Its Potency is 3.26 µM (active).

Question: With `O=C(CN1CCCCC1)Nc1nnc(-c2ccccc2)s1` as the compound, how does the Potency read?
Answer: The Potency was 5.8 µM (active).

Question: Which Potency does the source give for `COc1cc(Cl)cc(/C=C/c2ccc3cccc(O)c3n2)c1OC` here?
Answer: The Potency was 2.31 µM (active).

Question: Which “activation” value does the source give for `CCN(CC)c1ccc2c(c1)oc(=O)c1c(Cl)cc(=O)oc12` here?
Answer: Its value is 3.61%.

Question: With `Cc1nc(Nc2ccccc2F)c2oc3ccccc3c2n1` as the compound, how does the Potency read?
Answer: The Potency was 2.31 µM (active).

Question: With `Cc1cc(C)cc(OC(=O)CS(=O)c2ccc(C(F)(F)F)cc2[N+](=O)[O-])c1` (centres undefined) as the compound, how does the Potency read?
Answer: The Potency was 18.4 µM (active).

Question: With `Cc1ccc(N=C2NC(=O)S/C2=C\c2ccco2)cc1` as the compound, how does the Potency read?
Answer: The Potency was 7.31 µM (active).

Question: For `Cc1ccccc1CS(=O)(=O)c1cnc2ccccc2n1`, which Potency is on record?
Answer: Its Potency is 16.4 µM (active).

Question: For `O=C(CSc1cccc[n+]1[O-])Nc1cc([N+](=O)[O-])ccc1Cl`, which Potency is on record?
Answer: Its Potency is 20.6 µM (active).

Question: For `CSc1nc(Oc2ccc(Cl)cc2)c2sccc2n1`, which Potency is on record?
Answer: Its Potency is 6.51 µM (active).

Question: With `COCCN(C(=O)c1ccco1)c1nc(-c2ccccc2)cs1` as the compound, how does the Potency read?
Answer: Its Potency is 20.6 µM (active).

Question: Which Potency does the source give for `O=C(/C(C=Nc1ccc(F)cc1)=C(/O)c1ccco1)C(F)(F)F` here?
Answer: Its Potency is 20.6 µM (active).

Question: With `Clc1ccc(-c2ccnc(-n3cccc3)n2)s1` as the compound, how does the Potency read?
Answer: The Potency was 2.59 µM (active).

Question: With `Cc1csc(-c2ccc3cc(Cl)cc(Cl)c3n2)n1` as the compound, how does the Potency read?
Answer: The Potency was 2.59 µM (active).

Question: Which Potency does the source give for `S=c1[nH]nc(-c2cccnc2)n1/N=C/C(Cl)=C\c1ccccc1` here?
Answer: The Potency was 14.6 µM (active).

Question: With `O=c1[nH]n(Cc2ccccc2)c(=O)c2ccccc12` as the compound, how does the Potency read?
Answer: Its Potency is 4.11 µM (active).

Question: Which Potency does the source give for `Cc1ccc(-n2nc3c([n+]2[O-])CCc2c-3no[n+]2[O-])cc1` here?
Answer: Its Potency is 0.291 µM (active).

Question: For `COC(=O)c1c(NC(=O)/C=C/c2ccco2)sc2c1CCC2`, which Potency is on record?
Answer: The Potency was 0.461 µM (active).

Question: For `O=c1nc2c(O)cccn2c2c1c(=O)[nH]c1ccccc12`, which Potency is on record?
Answer: The Potency was 2.31 µM (active).

Question: For `Clc1cccc(Cc2c(-c3ccccc3)nc3c4ccccc4ccn23)c1`, which Potency is on record?
Answer: The Potency was 11.6 µM (active).

Question: Which Potency does the source give for `Cc1cccc(NC(=S)NC(=O)c2ccc(Br)o2)c1` here?
Answer: The Potency was 10.3 µM (active).

Question: Which Potency does the source give for `CC(=O)OC1(C(C)=O)CCC2C3CC(C(F)(F)F)C4=CC(=O)CCC4(C)C3CCC21C` (centres undefined) here?
Answer: The Potency was 4.61 µM (active).

Question: For `C/C(=N\Nc1ccccn1)c1cccs1`, which Potency is on record?
Answer: Its Potency is 14.6 µM (active).

Question: For `CC(=NNC(=O)CSc1nc2ccccc2o1)c1ccco1`, which Potency is on record?
Answer: The Potency was 7.31 µM (active).

Question: For `O=c1cc(COc2ccccc2[N+](=O)[O-])nc2sccn12`, which Potency is on record?
Answer: Its Potency is 9.2 µM (active).

Question: For `O=C(CSc1ncnc2c1oc1ccccc12)c1cccs1`, which Potency is on record?
Answer: Its Potency is 5.17 µM (active).

Question: Which Potency does the source give for `Cc1ccc(O)c(NC(=O)c2cc([N+](=O)[O-])ccc2Cl)c1` here?
Answer: The Potency was 2.91 µM (active).

Question: Which Potency does the source give for `O=C1/C(=C/c2ccccc2O)SC(=S)N1Cc1cccnc1` here?
Answer: Its Potency is 4.61 µM (active).

Question: With `O=C(CSc1nnc(-c2ccco2)c(-c2ccco2)n1)c1ccccc1` as the compound, how does the Potency read?
Answer: The Potency was 5.17 µM (active).

Question: For `CC1CCCCC1NC(=O)COC(=O)c1c2c(nc3ccccc13)/C(=C/c1ccco1)CC2` (centres undefined), which Potency is on record?
Answer: Its Potency is 8.2 µM (active).

Question: For `O=C(c1ccco1)c1cc2c(ccc3ccccc32)oc1=O`, which Potency is on record?
Answer: The Potency was 9.2 µM (active).

Question: Which Potency does the source give for `Brc1ccccc1/C=N/Nc1ccccn1` here?
Answer: Its Potency is 6.51 µM (active).

Question: Which Potency does the source give for `Cc1cccc(NC(=O)C2CC(=O)N/C(=N/N=C/c3ccco3)S2)c1` (centres undefined) here?
Answer: Its Potency is 2.06 µM (active).

Question: With `COc1cc(OC)cc(C(=O)O/N=C(\N)c2cccc(C)c2)c1` as the compound, how does the “activation” value read?
Answer: Its value is 21.2%.

Question: For `COC(=O)c1sccc1NC(=O)c1cccc(Cl)c1`, which Potency is on record?
Answer: The Potency was 20.6 µM (active).

Question: For `Cc1sc2ncnc(SCc3ccco3)c2c1C`, which Potency is on record?
Answer: The Potency was 2.91 µM (active).

Question: For `c1coc(-c2ccnc(-n3cccc3)n2)c1`, which Potency is on record?
Answer: The Potency was 2.59 µM (active).

Question: Which Potency does the source give for `O=C(CSc1nccc(-c2cccs2)n1)Nc1ccc(F)c(Cl)c1` here?
Answer: The Potency was 20.6 µM (active).

Question: Which Potency does the source give for `CCOC(=O)c1ccccc1N/C=C/C(=O)c1cccs1` here?
Answer: Its Potency is 2.31 µM (active).

Question: For `O=C(Nc1ccccc1C(=O)NCCc1ccccc1)c1ccco1`, which Potency is on record?
Answer: The Potency was 2.06 µM (active).

Question: For `Cc1sc2ncnc(Sc3nnnn3-c3ccccc3)c2c1C`, which “activation” value is on record?
Answer: Its value is 15.9%.

Question: For `CC(/C=N/Nc1nnc2c(n1)[nH]c1ccccc12)=C\c1ccco1`, which Potency is on record?
Answer: The Potency was 10.3 µM (active).

Question: Which Potency does the source give for `Cc1cccc(NC(=S)NC(=O)c2cccs2)n1` here?
Answer: The Potency was 8.2 µM (active).

Question: With `O=C(CN1CCN(Cc2ccccc2)CC1)N/N=C\C=C/c1ccco1` as the compound, how does the Potency read?
Answer: The Potency was 20.6 µM (active).

Question: Which Potency does the source give for `CC(=O)Oc1c(-c2ccco2)oc2ccccc2c1=O` here?
Answer: Its Potency is 0.651 µM (active).

Question: With `NC(=O)c1c(NC(=O)c2ccc([N+](=O)[O-])o2)sc2c1CCCC2` as the compound, how does the Potency read?
Answer: The Potency was 2.91 µM (active).

Question: For `CC(C)c1ccc(NC(=O)c2sccc2-n2cccc2)cc1`, which Potency is on record?
Answer: Its Potency is 2.59 µM (active).

Question: Which Potency does the source give for `CCOc1ncccc1-c1nc(-c2cccs2)no1` here?
Answer: Its Potency is 18.4 µM (active).

Question: For `C=C1C2=C(C(=O)N1OC)[C@@H](O)[C@@](C)(O)[C@@H](CCCCC)O2`, which Potency is on record?
Answer: Its Potency is 23.1 µM (active).

Question: For `COc1cc(OC)cc(-c2nc3ccccc3s2)c1`, which Potency is on record?
Answer: The Potency was 13 µM (active).

Question: For `O=C1S/C(=C\C=C\c2ccco2)C(=O)N1c1ccc(O)cc1`, which Potency is on record?
Answer: The Potency was 2.31 µM (active).

Question: For `O=C(CSc1ccc(-c2ccco2)nn1)N1CCCCCC1`, which Potency is on record?
Answer: Its Potency is 0.517 µM (active).

Question: Which Potency does the source give for `Cc1ccc(Cc2c(-c3ccco3)nc3c(C)cc(Br)cn23)cc1` here?
Answer: The Potency was 20.6 µM (active).

Question: With `Clc1ccc(-c2nnc(-c3cccc4ccccc34)o2)cc1` as the compound, how does the Potency read?
Answer: The Potency was 1.84 µM (active).

Question: Which Potency does the source give for `CC(C)Oc1ccccc1/C=N/Nc1ccccc1[N+](=O)[O-]` here?
Answer: The Potency was 3.26 µM (active).

Question: For `COCCNC(=O)c1ccc(-n2c(-c3ccccc3)cc3c2CCC(C)C3)cc1` (centres undefined), which Potency is on record?
Answer: The Potency was 16.4 µM (active).

Question: For `COc1ccc(Cl)cc1C(=O)NC(=S)Nc1nc(C)cc(C)n1`, which “activation” value is on record?
Answer: Its value is 5.97%.

Question: With `CC(=O)Nc1cc2oc3ccccc3c2cc1[N+](=O)[O-]` as the compound, how does the Potency read?
Answer: The Potency was 2.59 µM (active).
